These results are taken from ChEMBL document CHEMBL3988442, “University of Dundee, Small-Polar-MMV Screening Library” (2021).

The assay deals with Leishmania donovani. In words: Leishmania intramacrophage assay. The format is functional, organism-based. Set-up: scale not given: in the data most compounds retested in dose-response had high values.

Out of some 69,000 compounds screened, about 1,000 (1.4%) showed an effect of 50% or more. Many of the other results were omitted from the sample, so strong results are more common in it than they were.

Consider `CC(=O)NCC(=O)N1CCC2(COCc3c(C)nc(N(C)C)nc32)C1` (stereo not drawn), for which, where the note is “30.3 µM, […]”, the “Percent Effect” value came out at 0.3657%.
`Cc1ccoc1C(=O)N1CC[C@H]2C[C@H](c3nnc(C4CC4)o3)O[C@@H]2C1`: the “Percent Effect” value (30.3 µM, […]) came out at 7.701%.
Regarding `Cc1cc(C(=O)Cn2cnnc2[S+](C)[O-])cc(C)c1F` (stereo not drawn), the “Percent Effect” value (30.3 µM, […]) was determined as 9.03%.
As to `CCCc1nn(C2CCN(C3CC3)C2=O)c(=O)o1` (stereo not drawn), the “Percent Effect” value (30.3 µM, […]) is given as -13.56%.
`CCCc1nn(C2CCCN(C(C)C)C2=O)c(=O)o1` (stereo not drawn): the “Percent Effect” value (30.3 µM, […]) is -18.62%.
With `CCCc1nn(C2CCN(C(C)C)C2=O)c(=O)o1` (stereo not drawn), under “30.3 µM, […]”, the “Percent Effect” value was determined as 51.41%.
Consider `CC(=O)N1CCC2(CC1)C(=O)N(C)c1ccc(F)cc12`, for which, where the note is “30.3 µM, […]”, the “Percent Effect” value stood at 29.57%.
On to `CN1C(=O)C2(CCN(C(=O)c3ccccc3)CC2)c2cc(F)ccc21.Cl`, for which, for the setting “30.3 µM, […]”, the “Percent Effect” value is reported as 50.2%.
On to `CC(Oc1ccc(F)c(F)c1)C(=O)N(CC(N)=O)C1CCCC1` (stereo not drawn), for which the “Percent Effect” value (30.3 µM, […]) is recorded as -10.08%.
In the case of `CCc1nccn1C1CCCN(C(=O)c2cc3nc(C)ccc3o2)C1` (stereo not drawn), under “30 µM, 30.03 µM”, the “Percent Effect” value is 3.953%.
Regarding `COc1ccccc1CNC(=O)C(C)n1cc2c(n1)c(C)nn2C` (stereo not drawn), the “Percent Effect” value (30.3 µM, […]) is listed as 52.43%.
With `COc1ccccc1CNC(=O)Cn1ncc2c1c(C)nn2C`, where the note is “30 µM, 30.03 µM”, the “Percent Effect” value is listed as 13.53%.
As to `Cc1nn(C)c2c(NCc3ccccn3)ncnc12`, the “Percent Effect” value (30.3 µM, […]) stood at 50.68%.
Regarding `Cc1nn(C)c2cn(C(C)C(=O)NCc3ccccn3)nc12` (stereo not drawn), where the note is “30.3 µM, […]”, the “Percent Effect” value stood at 50.14%.
As to `Cc1nn(C)c2cn(C(C)C(=O)NCc3cccnc3)nc12` (stereo not drawn), the “Percent Effect” value (30 µM, 30.03 µM) amounted to 8.191%.
On to `COc1ccccc1CNC(=O)C(C)N1CC(n2cc(C)cn2)C1` (stereo not drawn), for which the “Percent Effect” value (30.3 µM, […]) came to 25.52%.
On the same count and under the same terms, next, `Cc1nc(NCc2ccccn2)c2c(n1)c(C)nn2C`: 42.28%.
As to `CCn1nccc1CNC(=O)C(C)n1cc2c(n1)c(C)nn2C` (stereo not drawn), for the setting “30 µM, 30.03 µM”, the “Percent Effect” value was -8.273%.
For `Cc1nn(C)c2cn(C(C)C(=O)NCc3ccncc3)nc12` (stereo not drawn), the “Percent Effect” value (30.3 µM, […]) is 59.59%.
The same measure, in the same setting: the value for `CCc1nc(NCc2ccccn2)c2c(n1)c(C)nn2C` was -38.07%.
In the case of `Cc1nn(C)c2cn(C(C)C(=O)NCc3ccc(F)cc3)nc12` (stereo not drawn), the “Percent Effect” value (30.3 µM, […]) was 25.73%.
Still for that read-out and setting: the value for `Cc1nn(C)c2cn(C(C)C(=O)NCc3cccc(F)c3)nc12` (stereo not drawn) was -38.24%; that for `Cc1nc(NCc2ccc(F)cc2)cc(C(=O)N2CCOCC2)n1` was 32.39%.
As for `Cc1ccc(CN2CCCC3(CCCCN3S(C)(=O)=O)C2)s1.O=C(O)C(F)(F)F` (stereo not drawn), the “Percent Effect” value (30.3 µM, […]) is on record as 8.751%.
With `Cn1cnnc1C1CCCN(C(=O)NCCCn2cccn2)C1` (stereo not drawn), the “Percent Effect” value (30 µM) is listed as 24.48%.
As to `Cn1cnnc1SCc1cc2c(cc1Br)OCO2`, the “Percent Effect” value (30.3 µM, […]) is reported as -1.981%.
On to `CN(C(=O)c1cccc(OCC(F)F)n1)c1ccc2c(c1)CCO2`, for which, under “30.3 µM, […]”, the “Percent Effect” value is 24.43%.
`O=C(C1SCCc2sccc21)N1CCN(CCO)CC1` (stereo not drawn): the “Percent Effect” value (30 µM, 30.03 µM) was -7.988%.
Take `Cc1cc(N(C)C)nc(C2(C)CCCN2C(=O)c2ccn(C)n2)n1` (stereo not drawn): where the note is “30.3 µM, […]”, the “Percent Effect” value amounted to 1.341%.
Same read-out and setting: the value for `COc1ccc(OCCN(C)S(=O)(=O)N2CCOCC2)cc1` was 11%; that for `CC(C)NC(=O)c1ccc2nnc(C3CN(C)CCN3C)n2c1.O=C(O)C(F)(F)F.O=C(O)C(F)(F)F` (stereo not drawn) was -3.873%.
With `COc1c(CNCc2ccc(C(=O)N(C)C(C)C)cc2)c(C)nn1C`, the “Percent Effect” value (30 µM) came to 21.5%.
As to `COc1c(CNCc2cccc(Cn3cccn3)c2)c(C)nn1C`, the “Percent Effect” value (30 µM) is reported as 41.23%.
Regarding `COc1c(CNCc2cccc(C(=O)N(C)C)c2)c(C)nn1C`, under “30 µM”, the “Percent Effect” value came out at 37.17%.
With `COc1c(CNCc2cccc(CN(C)C)c2)c(C)nn1C.Cl`, the “Percent Effect” value (30 µM, 30.03 µM) came to 41.69%.
As to `COc1c(CNCc2cccc(Cn3ccnc3C)c2)c(C)nn1C.Cl`, the “Percent Effect” value (30 µM) is 52.6%.
Take `COc1c(CNCc2cccc(Cn3ccnc3)c2)c(C)nn1C`: the “Percent Effect” value (30 µM, 30.03 µM) worked out at 57.06%.
For the molecule `COc1c(CNCc2ccc(Cn3ccnc3)cc2)c(C)nn1C`, for the setting “30 µM”, the “Percent Effect” value is given as 38.9%.
As for `COc1c(CNCc2ccccc2Cn2ccnc2)c(C)nn1C`, the “Percent Effect” value (30 µM) was 42.31%.
Take `COc1c(CNCc2ccc(C(=O)N(C)C)cc2)c(C)nn1C.Cl`: where the note is “30 µM, 30.03 µM”, the “Percent Effect” value is on record as 56.22%.
As for `O=C(CN1CCCC(c2ccc(C(=O)O)cc2)C1)NC1CC1` (stereo not drawn), the “Percent Effect” value (30 µM, 30.03 µM) came out at 23.13%.
Consider `Cc1ccc2cc(C(=O)N3CCCC3Cn3cccn3)[nH]c2c1` (stereo not drawn), for which the “Percent Effect” value (30.3 µM, […]) amounted to 22.94%.
In the case of `Cc1cnn(CCNCc2ccc(OCc3cccnc3)cc2)c1`, the “Percent Effect” value (30 µM) was determined as 27.42%.
On to `CN(C)C(=O)N1CCOCC2(CCN(c3ccccn3)C2)C1.O=C(O)C(F)(F)F` (stereo not drawn), for which the “Percent Effect” value (30 µM, 30.03 µM) was found to be 18.14%.
`O=S1(=O)c2ccccc2C(O)CN1CCO` (stereo not drawn): for the setting “30.3 µM, […]”, the “Percent Effect” value worked out at 5.205%.
`CCN(CC)c1ccc2ccc(C(=O)N3CCCCO3)cn12.O=C(O)C(F)(F)F`: the “Percent Effect” value (30.3 µM, […]) was 27.79%.
The same measure, in the same setting: next, `CCN(CC)c1ccc2ccc(C(=O)O)cn12`: 18.9%; `Cc1nc(-c2ccc(S(=O)(=O)N3CCOCC3)cc2)co1`: 23.37%; `Cc1nn(C)cc1CN1C[C@@H]2CC[C@H](C1)N(Cc1c(C)noc1C)C2=O`: 16.01%.
For the molecule `CCCN1CCC(c2nc3ccc(-c4cccc(F)c4)cn3n2)CC1.O=C(O)C(F)(F)F`, the “Percent Effect” value (30.3 µM, […]) is on record as 49.02%.
On the same count and under the same terms, next, `CCN1CCC(c2nc3ccc(NC4CCC4)cn3n2)CC1.O=C(O)C(F)(F)F`: 53.52%; `CC(=O)N1CCC(c2nc3ccc(NC4CCC4)cn3n2)CC1.O=C(O)C(F)(F)F`: 40.49%.
On to `CCCN1CCC(c2nc3ccc(-c4ccccc4)cn3n2)CC1.O=C(O)C(F)(F)F`, for which the “Percent Effect” value (30.3 µM, […]) was found to be 22.28%.
